# Source: PubChem BioAssay (National Center for Advancing Translational Sciences (NCATS))
# Shown are actives, neighbours in structure and some others; about 12% of the full set was active somewhere.
# JMJD2A Tudor = qHTS Assay for Inhibitors of JMJD2A-Tudor Domain; Potency, µM (titrated, usually from 114 µM), for inactives: at the highest dose activity change, negative = inhibition, hits mostly inhibitors; actives 4.4% (n = 390,000); AlphaScreen JMJD2A-Tudor / H3K4me3 peptide binding; AID 504339, 2011; further: on the % scale 0 is the no-effect control and ±100 the full control effect; nearly all actives have a fitted effect of over 50% in size
# HP1b binding inh = HTS for Inhibitors of HP1-beta Chromodomain Interactions with Methylated Histone Tails; Chromobox protein homolog 1 (Homo sapiens), P83916; actives 0.56% (n = 390,000); Potency, µM (doses to about 114 µM), without a hit: at the top dose activity change, negative = inhibition, hits mostly inhibitors; AlphaScreen HP1-beta / biotin-H3K9me3 peptide binding; AID 540317, 2011; further: nearly all actives have a fitted effect of over 70% in size
#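 AlphaScreen: HP1-beta (50 nM) preformed 30 min with biotin-H3(1-18)K9me3 peptide (50 nM) in PBS pH 7.4, 0.01% Tween-20. Compound added for 30 min at RT, then streptavidin donor/nickel chelate acceptor beads (10 ug/mL) for 30 min.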
# L3MBTL1 block = qHTS Assay for the Inhibitors of L3MBTL1. Lethal(3)malignant brain tumor-like protein 1 (Homo sapiens), Q9Y468. AlphaScreen L3MBTL1–H3K9me1 peptide binding. Potency, µM (series often up to 57.1 µM), for inactives: at the highest dose activity, negative = inhibition, hits mostly inhibitors. actives 0.66% (n = 230,000); further: on the % scale 0 is the no-effect control and ±100 the full control effect; nearly all actives have a fitted effect of over 60% in size
# Target sequence (Q9Y468 whole entry, looked up): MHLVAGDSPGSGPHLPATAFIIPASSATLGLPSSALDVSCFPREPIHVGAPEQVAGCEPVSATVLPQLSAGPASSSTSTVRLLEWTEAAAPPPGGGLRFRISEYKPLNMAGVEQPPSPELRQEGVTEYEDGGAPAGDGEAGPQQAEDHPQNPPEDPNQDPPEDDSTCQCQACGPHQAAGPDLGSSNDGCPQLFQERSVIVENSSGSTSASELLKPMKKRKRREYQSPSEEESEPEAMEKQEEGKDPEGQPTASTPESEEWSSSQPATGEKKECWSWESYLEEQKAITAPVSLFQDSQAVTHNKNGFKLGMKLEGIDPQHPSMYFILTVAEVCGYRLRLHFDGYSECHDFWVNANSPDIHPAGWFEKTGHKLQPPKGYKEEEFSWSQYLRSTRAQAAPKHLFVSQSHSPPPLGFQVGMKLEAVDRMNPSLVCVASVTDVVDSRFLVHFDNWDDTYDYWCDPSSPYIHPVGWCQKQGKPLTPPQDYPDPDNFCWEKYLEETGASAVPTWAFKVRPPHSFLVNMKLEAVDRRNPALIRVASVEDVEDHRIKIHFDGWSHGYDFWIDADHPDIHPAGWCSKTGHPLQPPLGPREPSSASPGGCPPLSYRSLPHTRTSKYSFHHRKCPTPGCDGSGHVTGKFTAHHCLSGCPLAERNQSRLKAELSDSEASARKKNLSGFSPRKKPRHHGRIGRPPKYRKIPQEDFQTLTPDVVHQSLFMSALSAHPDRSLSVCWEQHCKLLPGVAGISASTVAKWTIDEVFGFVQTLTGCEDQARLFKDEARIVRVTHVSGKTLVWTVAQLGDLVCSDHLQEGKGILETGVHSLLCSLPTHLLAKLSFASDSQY
#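 AlphaScreen proximity signal between nickel-chelate acceptor and streptavidin donor beads (final 10 ug/mL) reports binding of 50 nM L3MBTL1 to 75 nM biotin-H3 K9me1 peptide; complex incubated with compounds 30 min at room temperature; cefsulodin titration as control.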
# Sfp inh = qHTS Assay for Inhibitors of Bacillus subtilis Sfp phosphopantetheinyl transferase (PPTase); Biochemical Sfp PPTase activity, qHTS; Potency, µM, for the others: largest response in the series, negative = inhibition, hits mostly inhibitors; actives 3.5% (n = 310,000); AID 1490, 2009;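 further: the enzyme is Sfp with the accession as filed and its product quenches rhodamine fluorescence; 0% = enzyme reaction without inhibitor and -100% = no enzyme wells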
#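 Buffer: 50 mM Hepes-Na pH 7.6, 10 mM MgCl2, 0.01% Nonidet P-40, 0.01% BSA. Enzyme 15 nM, pre-exposed to compound 15 min; substrates then added and fluorescence change tracked over 30 min.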
# BAZ2B inh = qHTS Assay for Inhibitors of BAZ2B. Bromodomain adjacent to zinc finger domain protein 2B (Homo sapiens), Q9UIF8. AlphaScreen BAZ2B-H3K14Ac peptide displacement. Potency, µM (highest dose often 114 µM), without a hit: at the top dose activity change, negative = inhibition, most hits filed as inhibitors. actives 4.4% (n = 360,000). AID 504333, 2011; further: on the % scale 0 is the no-effect control and ±100 the full control effect; nearly all actives have a fitted effect of over 60% in size
#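 Compounds, titrated to a top concentration of 110 uM, were incubated 30 min at room temperature with preformed BAZ2B/acetyl-K14 H3 peptide complex (50 nM each). Proximity signal was measured by AlphaScreen after 20 min with beads.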
# G9a block = qHTS Assay for Inhibitors of Histone Lysine Methyltransferase G9a. Histone-lysine N-methyltransferase EHMT2 (Homo sapiens), Q96KQ7. G9a H3K9 monomethylation, AlphaScreen, 2 h. Potency, µM (series often up to 102 µM), inactives show at the highest dose activity, negative = inhibition, usual class: inhibitors. actives 8.8% (n = 350,000). AID 504332, 2011; further: on the % scale 0 is the no-effect control and ±100 the full control effect; nearly all actives have a fitted effect of over 75% in size
#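 G9a (20 nM) preincubated 15 min RT with compounds, then 500 nM biotinylated H3K9 peptide and 20 uM SAM added; 2 h RT reaction. Monomethyl-H3K9 product detected by AlphaScreen with anti-H3K9me1 antibody, streptavidin donor and anti-rabbit IgG acceptor beads.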
# Active calls of the source: *; u = inconclusive; x = no result given; ! = repeats disagree; [ ] = dose if it differs, or a comment. The call rests on the fitted dose curve; in most records, active means well fitted curve in the direction sought with a large enough effect; inconclusive means small, poorly fitted or top-dose-only effect, or another doubt; inactive means no such curve, though single readings can be large; an effect the other way counts as inactive or inconclusive. Potency means the concentration at half of the fitted maximal effect.
SMILES,JMJD2A Tudor,HP1b binding inh,L3MBTL1 block,Sfp inh,BAZ2B inh,G9a block
O=C(/C=C/c1ccccc1)NC(=S)Nc1ccc(N2CCOCC2)cc1,-14.5%,6.4%,-9.3%,-11.3%,-10.4%,u
Clc1ccccc1-c1cncnc1NCc1cccs1,x,x,x,-16.8%,x,-46.1%[0.501 µM]
COc1ccc(Nc2nc3c([nH]2)c(=O)[nH]c(=O)n3C)cc1,-23.8%,9.1%,3.0%,-0.5%,-13.9%,50.1µM*
CCCN1CCCc2cc(CN)ccc21,3.98µM*,u,u,u,44.7µM*,8.91µM*
COc1ccccc1N1CCN(c2cc(C)nc3nc(-c4ccc(Cl)cc4)nn23)CC1,-23.0%,40.9%,x,x,-2.7%,13.2%[59 µM]
CC(C)OC(=O)c1cc2c(OC[C@@H](O)CNC(C)(C)C)cccc2[nH]1,x,x,x,1.9%,x,x
Cc1cc(C(C)(C)C)ccc1OCCn1ccnc1,14.1µM*,u,x,-9.0%,35.5µM*,22.4µM*
CCOC(=O)/C(C(C)=O)=C1\OC(=O)c2ccccc21,u,4.6%,1.3%,8.0%,-26.3%,-27.7%
CN1CCN(c2ccccc2NC(=O)c2cc3c(s2)-c2ccccc2OC3)CC1,-11.6%,24.9%,x,79.4µM*,-33.6%,-37.5%
CC(Oc1ccccc1)C(=O)Nc1ccccc1C(=O)OCc1cc(=O)n2nc(C3CC3)sc2n1 (stereo unspecified),-5.6%,30.5%,x,x,-7.7%,9.0%[59 µM]
N#Cc1ccc(-c2ccco2)nc1SCc1ccccc1,83.8%,41.7%,41.0%,-8.6%,18.5%,28.2µM*
COc1cc(/C=C2\SC(=S)N(NC(=O)c3ccncc3)C2=O)ccc1O,-8.7%,-26.7%,-26.4%,5.4%,u,44.7µM*
COc1ccc(/C=C2\SC(=Nc3ccccc3)NC2=O)cc1,x,x,5.6%,-3.7%,0.5%,x
CSc1ccc(CNC(=O)C2CCN(c3nnc(-n4cccc4CNc4ccc(C)cc4)s3)CC2)cc1,u,4.3%,x,x,-8.1%,5.0%[59 µM]
O=C(O)c1cc(O)c2c(c1)[C@@H]([C@H]1c3cc(C(=O)O)cc(O)c3C(=O)c3c(O[C@@H]4O[C@H](CO)[C@@H](O)[C@H](O)[C@H]4O)cccc31)c1cccc(O[C@@H]3O[C@H](CO)[C@@H](O)[C@H](O)[C@H]3O)c1C2=O,0.891µM*,1.26µM*,0.112µM*,x,x,x
S=C(NCCc1ccccc1)NCc1cccs1,-8.7%,12.6%,-4.0%,-13.7%,17.2%,24.9%[59 µM]
COc1ccccc1Nc1c2c(nc3ccc(NC(=O)/C=C/c4cccc(OC)c4OC)cc13)CCCC2,u,-5.7%,x,x,u,11.2µM*
CN(CC(=O)Nc1ccccc1C(F)(F)F)C(=O)CCc1nc2sc3c(c2c(=O)[nH]1)CCCC3,-22.1%,6.9%,x,16.9%,-17.8%,17.2%
Cc1c(NC(=O)COC(=O)COc2ccc(Nc3ccccc3)cc2)c(=O)n(-c2ccccc2)n1C,-30.5%,-9.8%,-18.2%,-7.8%,u,50.1µM*
CCOC(=O)c1ccc(NC(=S)N(CCN2CCCCCC2)Cc2ccco2)cc1,u,6.7%,49.9%,-23.5%,-16.7%,31.6µM*
O=C(NC1CC2CCCC(C1)N2Cc1ccccc1)c1cccc(Cl)c1 (stereo unspecified),2.7%,30.3%,-11.8%,13.6%,-7.1%,-40.8%
O=c1c2c(nc3n1CCCCC3)sc1c(O)c(Br)ccc12,-17.9%,-5.0%,x,-22.3%,-4.4%,1.78µM*
C/C(=N\NC(=O)Cc1ccccc1)c1cccnc1,-7.1%,36.6%,x,4.7%,-13.0%,0.9%[0.501 µM]
